Data as given in PubChem BioAssay (NCI).
This is part of a sample that, as a whole, favours compounds with a hit. Of some 83,000 tested, about 20% had one in any assay.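 Method: cells in 96-well plates; compound added at one concentration; 48 h incubation; percent growth measured; values under 10 scored active.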 Calls of active or inactive are those of the source.

Experiments:
Test in all cases: NCI-60 one-dose screen, 48 h (100 = growth as untreated, 0 = no growth, -100 = all killed)
Conditions in all cases: 10 µM unless noted
NCI-H23 lung = test system: NCI-H23 lung
NCI-H226 lung = test system: NCI-H226 lung
NCI-H322M lung = test system: NCI-H322M lung
HOP-62 NSCLC = test system: HOP-62 NSCLC
NCI-H460 lung = test system: NCI-H460 lung
HOP-92 NSCLC = test system: HOP-92 NSCLC
NCI-H522 lung = test system: NCI-H522 lung
A549/ATCC NSCLC = test system: A549/ATCC NSCLC
786-0 renal = test system: 786-0 renal
COLO 205 colon = test system: COLO 205 colon

Measured: growth

CC(=O)c1cnc2ccc(-c3cc(Cl)c(O)c(Cl)c3)nc2c1NC1CCC(CN(C)C)CC1 (stereo not given)
active: NCI-H23 lung -54.3% [2.5 µM] | NCI-H226 lung -16.3% [2.5 µM] | NCI-H322M lung -37.7% [2.5 µM] | HOP-62 NSCLC -34.4% [2.5 µM] | NCI-H460 lung -51.8% [2.5 µM] | HOP-92 NSCLC -20.3% [2.5 µM] | NCI-H522 lung -75.5% [2.5 µM] | A549/ATCC NSCLC -8.85% [2.5 µM] | 786-0 renal -48.3% [2.5 µM] | COLO 205 colon -94.2% [2.5 µM]

CN1CCC(COc2cnc(-c3cccc(Cn4nc(-c5cccc(C#N)c5)ccc4=O)c3)nc2)CC1
inactive: NCI-H23 lung 62.5% | NCI-H226 lung 92.2% | NCI-H322M lung 88.7% | HOP-62 NSCLC 45.7% | NCI-H460 lung 52.4% | HOP-92 NSCLC 72.2% | NCI-H522 lung 25.5% | A549/ATCC NSCLC 48.1% | 786-0 renal 61.9%
active: COLO 205 colon -60.3%

Nc1c2c(c(O)c3c1=C(CO)C=N3)=NCCS2=O (stereo not given)
active: NCI-H23 lung -33.4% | NCI-H226 lung -52.2% | NCI-H322M lung -95.1% | HOP-62 NSCLC -52.7% | NCI-H460 lung -61.7% | HOP-92 NSCLC -54.3% | NCI-H522 lung -46.9% | A549/ATCC NSCLC -42.4% | COLO 205 colon -75.1%
inactive: 786-0 renal 36.1%

C=CCn1c(=O)c2cnc(Nc3ccc(N4CCN(C)CC4)cc3)nc2n1-c1cccc(C(C)(C)O)n1
inactive: NCI-H226 lung 40% | NCI-H322M lung 14.1% | NCI-H460 lung 12% | HOP-92 NSCLC 49.2% | A549/ATCC NSCLC 15.9% | 786-0 renal 14%
active: NCI-H23 lung 2.22% | HOP-62 NSCLC 2.56% | NCI-H522 lung -45.8% | COLO 205 colon -29.5%

COC(=O)[C@H](C)NC(=O)[C@@H](OC)[C@@H]1Cc2cc3cc(OC4CC(OC5CC(O)C(O)C(C)O5)C(O)C(C)O4)c(C)c(O)c3c(O)c2C(=O)[C@H]1OC1CC(OC2CC(OC3CC(C)(O)C(O)C(C)O3)C(O)C(C)O2)C(O)C(C)O1 (stereo not given in full)
inactive: NCI-H322M lung 11.4% | HOP-62 NSCLC 13%
active: NCI-H23 lung -31.1% | NCI-H226 lung -21.5% | NCI-H460 lung 7.28% | HOP-92 NSCLC 3.12% | NCI-H522 lung -26% | A549/ATCC NSCLC 7.05% | 786-0 renal -4.86% | COLO 205 colon -20.5%

N#Cc1ccc(-n2nnc3ccccc32)cc1C#N
inactive: NCI-H23 lung 94% | NCI-H226 lung 96.7% | NCI-H322M lung 111% | HOP-62 NSCLC 94.6% | NCI-H460 lung 107% | HOP-92 NSCLC 103% | NCI-H522 lung 88.1% | A549/ATCC NSCLC 87.2% | 786-0 renal 99.5% | COLO 205 colon 104%

c1cn2cc(-c3ccc4cn[nH]c4c3)nc(Nc3ccc(N4CCOCC4)cc3)c2n1
inactive: NCI-H23 lung 64.8% | NCI-H226 lung 20.8% | NCI-H322M lung 70% | NCI-H460 lung 41.7% | HOP-92 NSCLC 39.2% | NCI-H522 lung 24.4% | A549/ATCC NSCLC 45% | 786-0 renal 59.2% | COLO 205 colon 61.3%
active: HOP-62 NSCLC 9.23%

CN1CCN(c2ccc(OC(F)(F)F)c(Nc3ncc4c(n3)-c3c(c(C(N)=O)nn3CCO)CC4)c2)CC1
inactive: NCI-H23 lung 26% | NCI-H226 lung 57.8% | NCI-H322M lung 58.1% | HOP-92 NSCLC 25.8% | 786-0 renal 17%
active: HOP-62 NSCLC 5.17% | NCI-H460 lung 5.8% | NCI-H522 lung -22% | A549/ATCC NSCLC 9.12% | COLO 205 colon -15.4%

COc1ccc(-c2nc(N)ncc2Oc2ccccc2OC)c(O)c1
inactive: NCI-H23 lung 38.8% | NCI-H226 lung 73.5% | NCI-H322M lung 50.5% | HOP-62 NSCLC 27.9% | NCI-H460 lung 16.4% | HOP-92 NSCLC 49.2% | NCI-H522 lung 28.7% | A549/ATCC NSCLC 35.7% | 786-0 renal 37%
active: COLO 205 colon 2.73%

COC(=O)C1=C(C(=O)OC)C23C=C(C)C1C2=C(C)C1(CC1)[C@@](C)(O)C3=O (stereo not given in full)
active: NCI-H23 lung -20.9% | NCI-H226 lung -34.8% | NCI-H322M lung -9.66% | HOP-62 NSCLC -21.7% | NCI-H460 lung 0.847% | HOP-92 NSCLC -19.3% | NCI-H522 lung -11% | A549/ATCC NSCLC 1.39% | 786-0 renal -20.6% | COLO 205 colon -51.9%

COc1ccc2c(c1)cn1c3ccc(O)cc3nc(N)c21
active: NCI-H460 lung 8.48% | COLO 205 colon 9.91%
inactive: NCI-H23 lung 25.5% | NCI-H226 lung 45.2% | NCI-H322M lung 40.2% | HOP-62 NSCLC 25.1% | HOP-92 NSCLC 17.2% | NCI-H522 lung 14.2% | A549/ATCC NSCLC 38% | 786-0 renal 18.5%

Cn1c(Nc2ccc(C(F)(F)F)cc2)nc2cc(Oc3ccnc(-c4ncc(C(F)(F)F)[nH]4)c3)ccc21
inactive: NCI-H23 lung 48.8% | NCI-H226 lung 64.5% | NCI-H322M lung 30.8% | HOP-62 NSCLC 60% | NCI-H460 lung 59.2% | HOP-92 NSCLC 67% | NCI-H522 lung 40.5% | A549/ATCC NSCLC 40.1% | 786-0 renal 89.4% | COLO 205 colon 22.9%
